# Test results as given in PubChem BioAssay AID602245 (The Scripps Research Institute Molecular Screening Center, 2012).
# Active and inactive are the calls of the source.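 The calls were made as follows: active = compound that raised the calcium level needed for half-maximal fiber tension by more than 10% versus solvent alone; inactive = the rest.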
# Test: RTF inhibitors shifting pCa50 of muscle force – permeabilized porcine cardiac fibers, force transducer, powder samples, mechanism study for cardiac RTF inhibitor project, late-stage follow-up (AID 602245)
# Details: pig permeabilized cardiac fiber tension, pCa50 shift, at 10 µM; delta pCa50: measured here: shift in calcium sensitivity, stronger effect = lower value; fold change of Ca2+ KD: stronger effect = higher value; maximal force change: measured here: effect on maximal fiber force
compound,measurement,value
NCCCCCCNS(=O)(=O)c1cccc2c(Cl)cccc12,delta pCa50,-0.116
same,fold change of Ca2+ KD,1.31 (active)
same,maximal force change,-4.5%
